Test results taken from PubChem BioAssay (EPA / NIEHS).
Values joined by “and” are separate entries in the source; they are usually repeats but may differ in a detail not shown here. Equal entries are not always repeated. Active and inactive are the calls of the source. The calls were made as follows: active = hit-call score of the fitted dose curve at least 0.9, where 1 is the maximum; inactive = score below 0.9.

Assay: BSK_3C_Proliferation: Cell Proliferation Assessment in the BioMAP Diversity Plus: 3C Assay (AID 2283006);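 as to AC50: potency may reflect either rise or fall in cell number versus DMSO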
Conditions: primary human endothelial cells (HUVEC)
Method: BSK_3C is a cell-based, multiplexed-readout assay that uses umbilical vein endothelium, a human vascular primary cell, with measurements taken at 24 hours after chemical dosing in a 96-well plate.BSK_3C_Proliferation is an assay component measured in the BSK_3C assay. It measures 0.1% sulforhodamine related to cell proliferation using Sulforhodamine staining technology.Data from the assay component BSK_3C_Proliferation was analyzed into 1 assay endpoint. This assay endpoint, BSK_3C_Proliferation, was analyzed with bidirectional fitting relative to DMSO as the negative control and baseline of activity. Using a type of viability reporter, measures of total protein for gain or loss-of-signal activity can be used to understand the viability at the cellular-level. Furthermore, this assay endpoint can be referred to as a secondary readout, because this assay has produced multiple assay endpoints where this one serves a viability function. To generalize the intended target to other relatable targets, this assay endpoint is annotated to the cell cycle intended target family, where the subfamily is proliferation.
The levels of cell surface (or secreted, indicated by the prefix "s") biomarker endpoints were measured by ELISA. Overt cytotoxicity to cells in confluent adherent cultures (all systems other than the BT system) was assessed by measuring total protein levels using sulforhodamine B (SRB) staining in parallel cultures at the time of biomarker measurements, indicated as SRB endpoints. For proliferation assays for adherent cell types, individual cell types are cultured at sub-confluence and relative cell numbers quantified by SRB staining at time points optimized for each system (48 h: 3C and CASM3C systems; 72 h: BT and HDF3CGF systems; 96 h: SAg system). SRB was performed by staining cells with 0.1% SRB after fixation with 10% TCA and reading wells at 560 nm.Viability and proliferation of PBMC (T cells) was quantified by Alamar Blue reduction for the SAg and BT systems. For PBMC viability (referred to as PBMC Cytotoxicity within the assay endpoint names), cells were plated (75,000/well in a 96-well plate) and then chemical samples added for 1 h before addition of activators, SEB and TSST-1 (20 ng/mL final concentration each). Cells were incubated for 90 h. Then, Alamar Blue (20 uL/well) (Invitrogen, Cat DAL1100) was added for 6 h, and the plates were read with a fluorescence microplate reader at 546/580 nm (excitation/emission). For PBMC proliferation, cells were plated and activated as above but incubated for only 16 h prior to addition of Alamar Blue. Plates were read after 6 h.

Structure (SMILES) | outcome | AC50
CCCO[Si](OCCC)(OCCC)OCCC | inactive | –
COc1ccccc1NC(=O)CC(C)=O | inactive | –
CCCCCCCCCC(=O)OCC | – | 20 µM (active)
CC=CC(=O)C1=C(C)C=CCC1(C)C | inactive | –
CCOC(=O)C=Cc1ccccc1 | inactive | –
C[C@]12CC[C@@H]3c4ccc(O)cc4CC[C@H]3[C@@H]1CC[C@@H]2O | – | 8.41 µM (active)
CC(=O)OC(C)(C)C1CC=C(C)CC1 (stereo not given) | – | 28.4 µM (active)
O=C(O)C(F)(F)C(F)(F)C(F)(F)C(F)(F)C(F)(F)C(F)(F)C(F)(F)C(F)F | inactive | –
Nc1ccc(N)c([N+](=O)[O-])c1 | inactive | –
CC(=O)CCC=C(C)CCC=C(C)C | inactive | –
CCC(=O)OCC=Cc1ccccc1 | inactive | –
OCC(F)(OC(F)(F)C(F)(OC(F)(F)C(F)(F)C(F)(F)F)C(F)(F)F)C(F)(F)F (stereo not given) | – | 3.78 µM (active) and 2.59 µM (active)
NC(=O)c1c(Cl)cccc1Cl | inactive | –
CC(C)(CO)CO | inactive | –
O=C(c1ccc(OCCN2CCCCC2)cc1)c1c(-c2ccc(O)cc2)sc2cc(O)ccc12 | – | 12.9 µM (active)
CC(=O)c1ccc(C)cc1 | inactive | –
CCCCN(CCO)CCO | inactive | –
CC/C(=C(\c1ccccc1)c1ccc(OCCN(C)C)cc1)c1ccccc1 | – | 5.46 µM (active) and 6.63 µM (active)
OCCN1CCOCC1 | inactive | –
C=C(F)C(=O)OC(C(F)(F)F)C(F)(F)F | inactive | –

Structure (SMILES) | outcome | AC50
C=C(C)C(N)=O | inactive | –
CCOC(=O)CCCCCCCCC(=O)OCC | inactive | –
c1ccc(OCCOc2ccccc2)cc1 | inactive | –
C=C1CC/C=C(\C)CC[C@@H]2[C@@H]1CC2(C)C | – | 30 µM (active)
CC1(C)[C@H](C=C(Cl)Cl)[C@H]1C(=O)OCc1cccc(Oc2ccccc2)c1 | inactive | –
C=CC(=O)OCC(CO)(COC(=O)C=C)COC(=O)C=C | – | 0.131 µM (active)
c1ccc(Sc2ccccc2)cc1 | – | 27.6 µM (active)
O=C(O)C(F)(F)OC(F)(F)C(F)(F)OC(F)(F)C(F)(F)C(F)(F)C(F)(F)F | – | 54.5 µM (active) and 48.8 µM (active)
CC(C)(C)c1cccc(O)c1 | inactive | –
C=C(C)C(=O)OCCC(F)(F)C(F)(F)C(F)(F)C(F)(F)C(F)(F)C(F)(F)C(F)(F)C(F)(F)F | inactive | –
O=S(=O)(O)C(F)(F)C(F)(F)OC(F)(F)C(F)(F)F | inactive | –
CC(=O)OCC=C(C)CCC=C(C)CCC=C(C)C | inactive | –
CCCCCCCCCCCCS | – | 14.4 µM (active)
CCCCOCCOCCO | inactive | –
CC1=CC(C)C(C=O)C(C)C1 (stereo not given) (tested in a mixture with another compound) | inactive | –
c1ccc2c(c1)-c1ccc3ccc4cccc5cc-2c1c3c45 | inactive | –
CCn1cc(C(=O)O)c(=O)c2ccc(C)nc21 | inactive | –
CCCCCCCC1CCCC1=O (stereo not given) | – | 36.8 µM (active)
C#C[C@]1(O)CC[C@H]2[C@@H]3CCc4cc(O)ccc4[C@H]3CC[C@@]21C | – | 4.5 µM (active)
CC(C)CCCC(C)(C)O | inactive | –
